Six compounds from PubChem BioAssay (NCATS) can be followed below.

The structures appear in SMILES notation. Values without a mark were called inactive. Inconclusive results are not listed. Calls of active or inactive are those of the source. Unless noted, calls come from the whole dose curve; as a rule, active = well fitted curve in either direction with a large enough effect (not every such curve was filed as active); inconclusive = small, poorly fitted or top-dose-only effect, or another doubt; inactive = flat fitted curve, though single readings scatter. A value given as a limit tells only on which side of the number the result lay.

Assay [1] has as its target Lysosomal acid glucosylceramidase (Homo sapiens) (UniProt P04062). Put plainly: Glucocerebrosidase-p2 (AID 348; in the data active = potency below about 10 µM; note: potency is the fitted concentration of half-maximal effect). Particulars: purified GBA, blue fluorogenic substrate, 40 min. A digest of the protocol: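 Compounds titrated from 0.6 nM upwards against 0.2 nM enzyme in pH 5.9 citric acid/KH2PO4, taurocholate, tween-20; blue fluorogenic substrate 80 uM, 40 min room temperature, stopped and read Ex 365/Em 440 for AC50.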

The nature of assay [2]: AP1 Signaling Pathway (AID 357).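 Note: ME-180 reporter cells stimulated with EGF at its EC50 level; % is set by controls: 0 for no effect and ±100 for the full control effect.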 To be noted: ME-180 AP-1-bla reporter, EGF-induced, beta-lactamase ratio, 5 h; at 7.69 µM (top of the series) unless noted. In short, it runs like this:
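In this screen, ME-180 cells in Opti-MEM with 0.5% dialyzed FBS received EC50 EGF and compound titrations for 5 h. AP-1 reporter beta-lactamase was detected via CCF4 ratio, giving AC50 for positive and negative modulators.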

Assay [3] deals with Cytochrome P450 1A2 (Homo sapiens) (UniProt P05177). Nature of the assay: p450-cyp1a2 (AID 410; calls by dose curve; note: potency is the fitted concentration of half-maximal effect). Particulars: recombinant CYP1A2, luciferin-ME demethylation, luminescence; series mostly up to 11.4 µM. In short, it runs like this: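 Inhibition was calculated relative to 57 uM furafylline (full inhibition). The reaction used human CYP1A2 at 20nM with Luciferin-ME at its Km, 100uM, driven by an NADPH-regenerating system for 60 min at room temperature.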
Chain of Cytochrome P450 1A2 (Homo sapiens) (P05177 whole entry, looked up): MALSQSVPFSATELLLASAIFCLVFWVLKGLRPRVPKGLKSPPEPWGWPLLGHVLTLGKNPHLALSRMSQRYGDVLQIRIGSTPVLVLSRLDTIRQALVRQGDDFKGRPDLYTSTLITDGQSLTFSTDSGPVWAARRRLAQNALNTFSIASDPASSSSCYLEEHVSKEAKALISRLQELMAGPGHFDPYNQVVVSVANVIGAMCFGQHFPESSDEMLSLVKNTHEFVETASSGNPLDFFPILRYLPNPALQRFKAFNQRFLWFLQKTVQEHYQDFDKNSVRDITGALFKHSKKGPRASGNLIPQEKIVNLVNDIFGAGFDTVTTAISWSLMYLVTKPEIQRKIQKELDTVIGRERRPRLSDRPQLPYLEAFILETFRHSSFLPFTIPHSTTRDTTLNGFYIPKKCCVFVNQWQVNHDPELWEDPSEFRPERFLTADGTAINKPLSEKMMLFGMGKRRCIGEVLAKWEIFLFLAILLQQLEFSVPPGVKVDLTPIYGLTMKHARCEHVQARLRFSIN

The nature of assay [4]: NFAT Signaling Pathway (AID 444).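 Note: carbachol stimulus at about its EC50 of 1 µM final; % is set by controls: 0 for no effect and ±100 for the full control effect.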 Particulars: Jurkat NFAT-bla M1, carbachol, beta-lactamase ratio, 5 h; at 7.69 µM (top of the series) unless noted. A digest of the protocol:
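Jurkat cells with NFAT-driven β-lactamase reporter and co-expressed M1 receptor, stimulated with carbachol (final 1 uM, ~EC50), compound titration, 5 h at 37 °C. CCF4 loaded 1 h at RT; 460/530 nm ratio gave %activity and AC50.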

Assay [5] can be described thus: Stat Signaling Pathway (AID 446).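 Note: ME-180 cervical cancer cells given 40 pM IL-6 alongside compound; SIE-controlled beta-lactamase reporter measured as 460/530 nm FRET emission ratio; % is set by controls: 0 for no effect and ±100 for the full control effect.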 Particulars: ME-180 (cervical carcinoma) SIE beta-lactamase reporter, IL-6 stimulated, 5 h; at 7.69 µM (top of the series) unless noted. A digest of the protocol:
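ME-180 SIE-bla cells; overnight plating; cpd + IL-6 40 pM, 5 h, 37 C; LiveBLAzer 2.5 h RT; 460/530 nm emission ratio. Normalized to 300 pM IL-6 and 125 nM JAK inhibitor controls.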

Assay [6] addresses Glucocorticoid receptor (Homo sapiens) (UniProt P04150). Put plainly: GR-GFP Redistribution (AID 450;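 active = compounds whose dose series gives a full or clear partial fitted curve of increased nuclear translocation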; note: potency is the fitted concentration of half-maximal effect). Particulars: U2OS GR-GFP nuclear translocation, laser cytometry, 2 h.
For assay [7] the target is unchanged. Nature of the assay: GR-EFC Redistribution (AID 451; calls by dose curve; note: potency is the fitted concentration of half-maximal effect). To be noted: CHO-K1 GR-EFC translocation, beta-gal luminescence, 2 h. A digest of the protocol: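 CHO-K1 cells expressing nuclear EA and GR-ED fragments of b-gal; compounds titrated up to 46 uM final, 2 h at 37 C. GR nuclear translocation read as complemented b-gal luminescence after 1 h RT detection.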
For assay [8], the target named is Mitogen-activated protein kinase 10 (Mus musculus) (UniProt Q61831). Put plainly: JNK3 AlphaScreen Assay (AID 530).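 Note: kinase came from lysate of stimulated human HepG2 cells; signal reports phosphorylation of biotinylated GST-cJun 1-79 at Ser73 with 10 µM ATP; % is set by controls: 0 for no effect and ±100 for the full control effect.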 Particulars: JNK3 lysate, c-Jun phosphorylation; series mostly up to 11.4 µM. A digest of the protocol: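 qHTS format: compounds tested as titrations against IL-1beta/TNF-alpha-activated HepG2 lysate JNK3 with biotin-GST-cJun substrate and 10 uM ATP at room temperature. Loss of anti-phospho-cJun AlphaScreen signal indicates inhibition.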
(Alpha assays give light when donor and acceptor beads are brought close together.)

Assay [9] addresses 3',5'-cyclic-AMP phosphodiesterase 4B (Homo sapiens) (UniProt Q07343). Put plainly: qHTS Assay for Inhibitors of PDE-IV (AID 607; active = well fitted activation curve with a large enough effect in the main read-out, with a control signal flat, not every such curve was filed as active; note: % of control where 0% means no effect). Particulars: HEK293 ACTOne CNG channel cells, membrane potential fluorescence; series mostly up to 22.9 µM. A digest of the protocol: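 ACTOne HEK293 cells carry a modified cAMP-gated CNG channel and express endogenous PDE4; plated 1000 cells/well, compounds up to 22.9 uM final. Membrane-potential dye fluorescence (ex 535/em 590) was read; parental cells received 10 uM forskolin + 100 uM RO 20-1724.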
(Quantitative high-throughput screening tests each substance at several concentrations.)

Assay [10] concerns the target Cytochrome P450 2C9 (Homo sapiens) (UniProt P11712). Nature of the assay: qHTS Assay for Inhibitors and Substrates of Cytochrome P450 2C9 (AID 883; active = well fitted curve in the direction sought with a large enough effect; an effect the other way counts as inactive or inconclusive; note: nearly all actives have a fitted effect of over 60% in size; note: potency is the fitted concentration of half-maximal effect). Particulars: recombinant CYP2C9, luciferin-H luminescence, 60 min; series mostly up to 11.4 µM. In short, it runs like this: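 Signal: luciferase luminescence reporting luciferin produced by CYP2C9. Conditions: 10nM enzyme, Luciferin-H 100uM at KM, 25mM KPO4, 37C, 60 min NADPH-driven reaction. Reference: 57uM sulphaphenazole as 100% inhibition.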

Assay [11] addresses Cytochrome P450 3A4 (Homo sapiens) (UniProt P08684). Nature of the assay: qHTS Assay for Activators of Cytochrome P450 3A4 (AID 885; active = well fitted curve in the direction sought with a large enough effect; an effect the other way counts as inactive or inconclusive; note: nearly all actives have a fitted effect of over 65% in size). To be noted: recombinant CYP3A4, Luciferin-PPXE luminescence, 60 min; series mostly up to 11.4 µM. A digest of the protocol:
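20nM CYP3A4 + 25uM Luciferin-PPXE (=KM), 200mM KPO4; cpd 10 min RT; NADPH regen, 60 min RT; stop w/ detection buffer, 20 min; luminescence. Normalized to 57 uM ketoconazole.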

Assay [12] concerns the target Cytochrome P450 2D6 (Homo sapiens) (UniProt P10635). Nature of the assay: qHTS Assay for Inhibitors and Substrates of Cytochrome P450 2D6 (AID 891; active = well fitted curve in the direction sought with a large enough effect; an effect the other way counts as inactive or inconclusive; note: nearly all actives have a fitted effect of over 60% in size; note: potency is the fitted concentration of half-maximal effect). Particulars: recombinant CYP2D6, luciferin-ME EGE luminescence; series mostly up to 11.4 µM. In short, it runs like this: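 Human CYP2D6 (5 nM) with 30 uM Luciferin-ME EGE (at Km) in 100 mM KPO4, compound preincubated 10 min, then NADPH regeneration system for 60 min at room temperature. Luciferin read by luminescence; normalized to 1.43 uM quinidine.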

Assay [13] deals with Cytochrome P450 3A4 (Homo sapiens) (UniProt P08684). Put plainly: qHTS Assay for Inhibitors and Substrates of Cytochrome P450 3A4 (AID 884; active = well fitted curve in the direction sought with a large enough effect; an effect the other way counts as inactive or inconclusive; note: nearly all actives have a fitted effect of over 50% in size; note: potency is the fitted concentration of half-maximal effect). To be noted: recombinant CYP3A4, Luciferin-PPXE luminescence; series mostly up to 57.1 µM. In short, it runs like this:
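20 nM human CYP3A4 with 25 uM Luciferin-PPXE (at KM) in 200 mM KPO4, preincubated 10 min with compound; NADPH regeneration started a 60 min RT reaction. Luciferin detected by luminescence, normalized to 57 uM ketoconazole as full inhibition.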

In assay [14] the target is Cytochrome P450 2C19 (Homo sapiens) (UniProt P33261). Nature of the assay: qHTS Assay for Inhibitors and Substrates of Cytochrome P450 2C19 (AID 899; active = well fitted curve in the direction sought with a large enough effect; an effect the other way counts as inactive or inconclusive; note: nearly all actives have a fitted effect of over 60% in size; note: potency is the fitted concentration of half-maximal effect). To be noted: recombinant CYP2C19, luciferin-H EGE luminescence; series mostly up to 11.4 µM. In short, it runs like this:
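Signal comes from luciferase acting on luciferin released by CYP2C19-mediated hydroxylation of Luciferin-H EGE, 10uM (KM). Assay mix: 5nM enzyme, 50mM KPO4; 60 min at 37C with NADPH regeneration. Data normalized against 57uM ketoconazole.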

Chain of Cytochrome P450 2C19 (Homo sapiens) (P33261 whole entry, looked up): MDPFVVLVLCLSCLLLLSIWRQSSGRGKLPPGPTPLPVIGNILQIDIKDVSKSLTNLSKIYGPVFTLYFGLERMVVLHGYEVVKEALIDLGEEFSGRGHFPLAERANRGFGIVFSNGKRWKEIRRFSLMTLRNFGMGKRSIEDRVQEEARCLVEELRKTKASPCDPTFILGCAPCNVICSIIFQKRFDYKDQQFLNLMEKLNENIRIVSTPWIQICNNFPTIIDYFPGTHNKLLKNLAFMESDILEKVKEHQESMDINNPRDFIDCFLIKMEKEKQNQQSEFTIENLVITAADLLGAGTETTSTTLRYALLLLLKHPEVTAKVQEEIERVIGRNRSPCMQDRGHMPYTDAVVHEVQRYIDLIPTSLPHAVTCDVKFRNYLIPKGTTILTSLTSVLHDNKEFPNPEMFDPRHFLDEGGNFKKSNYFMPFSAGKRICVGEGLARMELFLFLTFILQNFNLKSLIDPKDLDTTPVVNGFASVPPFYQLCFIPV
Chain of Lysosomal acid glucosylceramidase (Homo sapiens) (P04062 whole entry, looked up): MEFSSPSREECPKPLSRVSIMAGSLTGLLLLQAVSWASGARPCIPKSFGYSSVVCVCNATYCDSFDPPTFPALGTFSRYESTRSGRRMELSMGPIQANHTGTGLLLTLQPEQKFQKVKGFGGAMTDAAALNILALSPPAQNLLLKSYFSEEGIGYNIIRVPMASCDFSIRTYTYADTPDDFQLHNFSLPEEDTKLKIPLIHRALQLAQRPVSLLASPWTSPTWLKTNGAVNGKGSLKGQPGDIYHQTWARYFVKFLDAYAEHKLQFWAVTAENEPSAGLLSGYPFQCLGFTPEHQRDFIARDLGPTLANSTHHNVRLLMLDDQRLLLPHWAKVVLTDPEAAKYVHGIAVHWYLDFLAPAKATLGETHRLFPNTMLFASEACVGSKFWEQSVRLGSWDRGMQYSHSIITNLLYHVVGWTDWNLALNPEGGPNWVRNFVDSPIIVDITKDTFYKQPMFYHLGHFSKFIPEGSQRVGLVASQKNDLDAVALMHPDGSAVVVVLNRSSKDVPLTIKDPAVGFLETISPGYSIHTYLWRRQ
Chain of Cytochrome P450 3A4 (Homo sapiens) (P08684 whole entry, looked up): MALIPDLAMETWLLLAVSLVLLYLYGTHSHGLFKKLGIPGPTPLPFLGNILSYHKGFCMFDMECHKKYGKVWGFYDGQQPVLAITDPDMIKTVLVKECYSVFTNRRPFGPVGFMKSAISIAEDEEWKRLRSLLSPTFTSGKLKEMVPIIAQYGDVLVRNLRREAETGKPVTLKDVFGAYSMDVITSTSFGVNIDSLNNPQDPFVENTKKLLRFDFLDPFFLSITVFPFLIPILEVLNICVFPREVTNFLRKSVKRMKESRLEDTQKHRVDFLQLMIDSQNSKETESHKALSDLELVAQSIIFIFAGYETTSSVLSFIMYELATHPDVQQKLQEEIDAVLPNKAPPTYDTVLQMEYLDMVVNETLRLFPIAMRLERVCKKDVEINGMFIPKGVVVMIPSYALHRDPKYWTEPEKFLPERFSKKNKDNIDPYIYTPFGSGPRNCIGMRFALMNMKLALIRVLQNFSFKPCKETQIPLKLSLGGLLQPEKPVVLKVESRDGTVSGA
Chain of Cytochrome P450 2C9 (Homo sapiens) (P11712 whole entry, looked up): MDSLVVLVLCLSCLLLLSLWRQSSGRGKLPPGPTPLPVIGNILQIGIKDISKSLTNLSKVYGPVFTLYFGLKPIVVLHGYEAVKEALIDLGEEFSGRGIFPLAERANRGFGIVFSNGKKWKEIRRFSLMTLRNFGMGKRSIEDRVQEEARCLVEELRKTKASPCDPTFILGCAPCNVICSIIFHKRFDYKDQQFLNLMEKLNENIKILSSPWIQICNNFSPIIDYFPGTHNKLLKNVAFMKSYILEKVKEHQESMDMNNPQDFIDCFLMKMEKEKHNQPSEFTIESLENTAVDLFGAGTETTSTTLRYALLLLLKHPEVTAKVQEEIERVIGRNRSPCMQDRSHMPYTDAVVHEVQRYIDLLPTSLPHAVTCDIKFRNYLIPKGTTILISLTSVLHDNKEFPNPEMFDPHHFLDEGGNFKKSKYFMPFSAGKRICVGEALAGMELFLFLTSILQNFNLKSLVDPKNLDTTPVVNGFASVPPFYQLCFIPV
Chain of 3',5'-cyclic-AMP phosphodiesterase 4B (Homo sapiens) (Q07343 whole entry, looked up): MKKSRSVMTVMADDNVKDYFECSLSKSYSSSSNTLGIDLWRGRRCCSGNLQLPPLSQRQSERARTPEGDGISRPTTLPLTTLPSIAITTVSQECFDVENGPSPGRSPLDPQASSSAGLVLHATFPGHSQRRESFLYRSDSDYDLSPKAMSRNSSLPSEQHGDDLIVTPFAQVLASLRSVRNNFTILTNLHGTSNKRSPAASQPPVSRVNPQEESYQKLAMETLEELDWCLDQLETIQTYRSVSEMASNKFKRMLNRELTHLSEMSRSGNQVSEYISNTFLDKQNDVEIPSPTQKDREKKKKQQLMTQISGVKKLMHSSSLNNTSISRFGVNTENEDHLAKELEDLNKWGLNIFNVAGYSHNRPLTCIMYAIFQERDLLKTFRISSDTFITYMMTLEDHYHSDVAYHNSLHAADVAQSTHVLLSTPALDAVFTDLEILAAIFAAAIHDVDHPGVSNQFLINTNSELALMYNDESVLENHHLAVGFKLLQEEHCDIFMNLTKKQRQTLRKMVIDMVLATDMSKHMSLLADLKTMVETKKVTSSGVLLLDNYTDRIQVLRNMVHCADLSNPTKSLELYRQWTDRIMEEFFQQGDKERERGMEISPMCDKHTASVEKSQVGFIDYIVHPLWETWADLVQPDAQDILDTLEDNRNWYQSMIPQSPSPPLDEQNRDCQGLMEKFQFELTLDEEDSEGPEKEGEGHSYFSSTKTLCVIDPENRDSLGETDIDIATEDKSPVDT
Chain of Glucocorticoid receptor (Homo sapiens) (P04150 whole entry, looked up, the tested form may be a part): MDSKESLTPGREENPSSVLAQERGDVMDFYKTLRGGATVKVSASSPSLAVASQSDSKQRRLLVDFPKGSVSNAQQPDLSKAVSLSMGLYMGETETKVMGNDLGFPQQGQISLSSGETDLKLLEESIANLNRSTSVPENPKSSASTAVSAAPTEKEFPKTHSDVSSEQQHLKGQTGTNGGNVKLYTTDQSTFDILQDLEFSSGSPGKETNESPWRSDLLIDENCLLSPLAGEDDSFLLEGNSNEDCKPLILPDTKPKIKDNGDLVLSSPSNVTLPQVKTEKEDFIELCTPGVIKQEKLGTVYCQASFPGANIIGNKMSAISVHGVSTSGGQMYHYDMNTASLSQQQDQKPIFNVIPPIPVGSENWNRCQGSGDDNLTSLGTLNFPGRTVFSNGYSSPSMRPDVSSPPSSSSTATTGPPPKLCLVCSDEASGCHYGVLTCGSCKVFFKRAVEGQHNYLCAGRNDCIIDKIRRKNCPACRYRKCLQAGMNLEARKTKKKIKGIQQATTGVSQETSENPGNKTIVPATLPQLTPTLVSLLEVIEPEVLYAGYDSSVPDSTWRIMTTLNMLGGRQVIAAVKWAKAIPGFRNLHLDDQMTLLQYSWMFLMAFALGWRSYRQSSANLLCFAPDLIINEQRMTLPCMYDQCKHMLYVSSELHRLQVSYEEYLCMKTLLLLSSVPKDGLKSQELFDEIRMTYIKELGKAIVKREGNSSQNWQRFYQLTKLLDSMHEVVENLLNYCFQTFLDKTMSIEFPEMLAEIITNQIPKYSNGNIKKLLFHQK
Chain of Cytochrome P450 2D6 (Homo sapiens) (P10635 whole entry, looked up): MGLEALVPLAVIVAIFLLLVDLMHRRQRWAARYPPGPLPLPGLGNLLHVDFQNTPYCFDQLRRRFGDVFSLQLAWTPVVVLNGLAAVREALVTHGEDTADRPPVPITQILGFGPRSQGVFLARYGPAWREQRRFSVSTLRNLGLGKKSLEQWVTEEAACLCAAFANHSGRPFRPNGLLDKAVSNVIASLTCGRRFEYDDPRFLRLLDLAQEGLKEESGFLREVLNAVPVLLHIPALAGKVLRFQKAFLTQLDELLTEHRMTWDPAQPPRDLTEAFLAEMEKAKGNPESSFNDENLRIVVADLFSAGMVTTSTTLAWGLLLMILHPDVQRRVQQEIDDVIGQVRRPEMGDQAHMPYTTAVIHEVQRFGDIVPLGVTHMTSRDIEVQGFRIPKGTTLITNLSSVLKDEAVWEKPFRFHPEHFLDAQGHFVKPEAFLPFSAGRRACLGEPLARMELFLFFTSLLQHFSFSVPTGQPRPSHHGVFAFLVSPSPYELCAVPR

Consider `Clc1ccc(CSCCc2ccncc2)cc1Cl`, for which the Potency in assay [1] was more than 11.4 µM; in assay [3] it was 0.316 µM (active); in assay [6] it was more than 46 µM; in assay [7] it was more than 9.22 µM; in assay [10] it was 0.0794 µM (active); in [12], 0.316 µM (active). Also, the activity change, negative = inhibition in assay [2] is -26.7%; in [4], 2.37%. For the same compound, the activity, negative = inhibition in [5] was 5.37%. The Potency entry in [8], in [9] and in assay [11] was “inactive” in each case.
As for `O=C(O)CSC1=NCCN1`, the Potency in [1] is more than 11.4 µM; in [6], more than 46 µM; in assay [7], more than 9.22 µM. The activity change, negative = inhibition in [2] was 17%; in assay [4], 7.29%; in assay [13], 7.95% [at 11.4 µM]. In addition, the Potency entry in [3], in assay [8], in assay [9], in assay [10], in assay [12] and in assay [14] was “inactive” each time. The activity, negative = inhibition in assay [5] is 4.64%.
Take `Oc1cccc2ccc(SSc3ccc4cccc(O)c4n3)nc12`: the Potency in assay [1] was more than 11.4 µM; in assay [3] it was 3.16 µM (active); in assay [6], more than 46 µM; in [7] it was more than 9.22 µM; in assay [10], 1.58 µM (active); in assay [14] it was 3.16 µM (active). In addition, the activity change, negative = inhibition was 1.21% in [2] and -22.6% in [4]. Also, in [5], the activity, negative = inhibition was -15.4%. In addition, the Potency entry in assay [8], in [9] and in assay [11] was “inactive” in each case.
Consider `Cn1c(=S)c2[nH]c(SCc3cccnc3)nc2n(C)c1=O`, for which the Potency is more than 11.4 µM in assay [1]; 3.98 µM (active) in assay [3]; more than 46 µM in assay [6]; more than 9.22 µM in [7]; 3.16 µM (active) in assay [13]. The activity change, negative = inhibition in assay [2] was -21.1%; in assay [4], 0.274%. The activity, negative = inhibition in assay [5] was 1.06%. For the same compound, the Potency entry in [8], in assay [9] and in [11] was “inactive” throughout.
In the case of `BrC(c1cccc2ccccc12)c1cccc2ccccc12`, the Potency in assay [1] was more than 11.4 µM; in assay [3], 1.26 µM (active); in assay [6] it was more than 46 µM; in [7] it was more than 9.22 µM; in [10] it was 3.16 µM (active); in assay [14], 1.26 µM (active). For the same compound, the values for the activity change, negative = inhibition in assay [2] and in assay [4] were 0.329% and -5.96%, respectively. In assay [5], the activity, negative = inhibition is -2.07%. In addition, the Potency entry in [8] and in assay [9] was “inactive” each time.
On to `CN(C)CCNCCN`, for which the Potency in assay [1] is more than 11.4 µM; in assay [6] it was more than 46 µM; in [7], more than 9.22 µM. Further, the results for the activity change, negative = inhibition in assay [2] and in assay [4] were 9.73% and 16.1%, respectively. Further, the Potency entry in assay [3], in assay [8], in assay [9], in assay [10] and in assay [14] was “inactive” throughout. For the same compound, in assay [5], the activity, negative = inhibition was 4.92%.
